In PubChem BioAssay AID1159580 (chemical genetic matrix, 2015):
“And” between values parts separate entries of the source, which are not always exact repeats. Identical values can stand only once. The campaign covered roughly 5,500 compounds. About 2,000 (36%) were called active. Another 18% or so got no clear call; they are omitted. No stated cut-off is given here; in the data, active means normalized growth mostly below about 0.91 (no sharp cut-off); inconclusive means no clear call, values can overlap the other calls; inactive means mostly above about 0.92. This is one part of the list.

Assay: chemical genetic growth profiling, strain panel (AID 1159580);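 further: tested at 20 µM; growth read once vehicle control cultures reached saturation at 30 °C; 1 = growth at the plate median or of vehicle wells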
Conditions: growth OD
[1] = S. cerevisiae deletion strains, locus YAL013W, strain DEP1, stronger effect = lower value
[2] = S. cerevisiae deletion strains, locus YBR229C, strain ROT2, stronger effect = lower value
[3] = S. cerevisiae deletion strains, locus YDL101C, strain DUN1, stronger effect = lower value
[4] = S. cerevisiae deletion strains, locus YEL061C, strain CIN8, stronger effect = lower value
[5] = S. cerevisiae deletion strains, locus YGR078C, strain PAC10, stronger effect = lower value
[6] = S. cerevisiae deletion strains, locus YHR030C, strain SLT2, stronger effect = lower value
[7] = S. cerevisiae deletion strains, locus YHR087W, strain rtc3, stronger effect = lower value
[8] = S. cerevisiae deletion strains, locus YJL187C, strain SWE1, stronger effect = lower value
[9] = S. cerevisiae deletion strains, locus YJR043C, strain POL32, stronger effect = lower value
[10] = S. cerevisiae deletion strains, locus YJR075W, strain HOC1, stronger effect = lower value
[11] = S. cerevisiae deletion strains, locus YLR039C, strain RIC1, stronger effect = lower value
[12] = S. cerevisiae deletion strains, locus YLR058C, strain SHM2 (second series), stronger effect = lower value
[13] = S. cerevisiae deletion strains, locus YLR085C, strain ARP6, stronger effect = lower value
[14] = S. cerevisiae deletion strains, locus YLR262C, strain YPT6, stronger effect = lower value
[15] = S. cerevisiae deletion strains, locus YML094W, strain GIM5, stronger effect = lower value
[16] = S. cerevisiae deletion strains, locus YMR219W, strain ESC1, stronger effect = lower value
[17] = S. cerevisiae deletion strains, locus YMR263W, strain SAP30, stronger effect = lower value
[18] = S. cerevisiae deletion strains, locus YNL153C, strain GIM3, stronger effect = lower value
[19] = S. cerevisiae deletion strains, locus YNL298W, strain CLA4 (second series), stronger effect = lower value
[20] = S. cerevisiae deletion strains, locus YNL322C, strain KRE1, stronger effect = lower value
[21] = S. cerevisiae deletion strains, locus YNR030W, strain Alg12, stronger effect = lower value
[22] = S. cerevisiae deletion strains, locus YOL006C, strain TOP1, stronger effect = lower value
[23] = S. cerevisiae deletion strains, locus YPL055C, strain LGE1, stronger effect = lower value
[24] = S. cerevisiae deletion strains, locus YPL241C, strain CIN2, stronger effect = lower value
[25] = S. cerevisiae deletion strains, locus YPR135W, strain CTF4, stronger effect = lower value
[26] = S. cerevisiae strains, strain wild type, stronger effect = lower value

Measured: normalized growth

CCOc1ccc(/C=C(\C)[N+](=O)[O-])cc1OC
inactive: S. cerevisiae deletion strains, locus YAR019C, strain CDC15, stronger effect = lower value 0.976 | S. cerevisiae deletion strains, locus YBL105C, strain PKC1, stronger effect = lower value 0.975 | S. cerevisiae deletion strains, locus YBR135W, strain CKS1, stronger effect = lower value 0.97 | S. cerevisiae deletion strains, locus YBR136W, strain MEC1, stronger effect = lower value 0.973 | S. cerevisiae deletion strains, locus YBR160W, strain CDC28, stronger effect = lower value 0.971 | S. cerevisiae deletion strains, locus YDL017W, strain CDC7, stronger effect = lower value 0.97 | S. cerevisiae deletion strains, locus YDL028C, strain MPS1, stronger effect = lower value 0.973 | S. cerevisiae deletion strains, locus YDL108W, strain KIN28, stronger effect = lower value 0.979 | S. cerevisiae deletion strains, locus YDL132W, strain cdc53, stronger effect = lower value 0.991 | S. cerevisiae deletion strains, locus YDR052C, strain DBF4, stronger effect = lower value 0.984 | S. cerevisiae deletion strains, locus YDR054C, strain cdc34, stronger effect = lower value 0.978 | S. cerevisiae deletion strains, locus YDR226W, strain ADK1, stronger effect = lower value 0.97 | S. cerevisiae deletion strains, locus YFL009W, strain cdc4, stronger effect = lower value 0.98 | S. cerevisiae deletion strains, locus YFL029C, strain CAK1, stronger effect = lower value 0.97 | S. cerevisiae deletion strains, locus YFR003C, strain YPI1, stronger effect = lower value 0.978 | S. cerevisiae deletion strains, locus YFR028C, strain CDC14, stronger effect = lower value 0.974 | S. cerevisiae deletion strains, locus YIL147C, strain SLN1, stronger effect = lower value 0.973 | S. cerevisiae deletion strains, locus YJL128C, strain PBS2, stronger effect = lower value 0.964 | S. cerevisiae deletion strains, locus YJR016C, strain ILV3, stronger effect = lower value 0.985 | S. cerevisiae deletion strains, locus YKL193C, strain SDS22, stronger effect = lower value 0.973 | S. cerevisiae deletion strains, locus YMR001C, strain CDC5, stronger effect = lower value 0.967 | S. cerevisiae deletion strains, locus YMR277W, strain FCP1, stronger effect = lower value 0.973 | S. cerevisiae deletion strains, locus YNL006W, strain LST8, stronger effect = lower value 0.976 | S. cerevisiae deletion strains, locus YNL161W, strain CBK1, stronger effect = lower value 0.961 | S. cerevisiae deletion strains, locus YNL207W, strain RIO2, stronger effect = lower value 0.977 | S. cerevisiae deletion strains, locus YNL222W, strain SSU72, stronger effect = lower value 0.976 | S. cerevisiae deletion strains, locus YOL078W, strain AVO1, stronger effect = lower value 0.98 | S. cerevisiae deletion strains, locus YOR329C, strain SCD5, stronger effect = lower value 0.965 | S. cerevisiae deletion strains, locus YPL209C, strain IPL1, stronger effect = lower value 0.968 | S. cerevisiae deletion strains, locus YPR025C, strain CCL1, stronger effect = lower value 0.969 | S. cerevisiae deletion strains, locus YPR106W, strain ISR1, stronger effect = lower value 0.972 | S. cerevisiae deletion strains, locus YPR111W, strain DBF20, stronger effect = lower value 0.978 | S. cerevisiae deletion strains, strain NNK1, stronger effect = lower value 0.975 | S. cerevisiae deletion strains, strain TSCII, stronger effect = lower value 0.977
active: [1] 0.525 | [2] 0.25 | [3] 0.426 | S. cerevisiae deletion strains, locus YDL134C, strain PPH21, stronger effect = lower value 0.106 | S. cerevisiae deletion strains, locus YDL214C, strain PRR2, stronger effect = lower value 0.471 | S. cerevisiae deletion strains, locus YDR477W, strain SNF1, stronger effect = lower value 0.516 | [4] 0.22 | S. cerevisiae deletion strains, locus YER123W, strain YCK3, stronger effect = lower value 0.232 | S. cerevisiae deletion strains, locus YER133W, strain GLC7, stronger effect = lower value 0.482 | S. cerevisiae deletion strains, locus YFR019W, strain FAB1, stronger effect = lower value 0.284 | S. cerevisiae deletion strains, locus YGR040W, strain KSS1, stronger effect = lower value 0.478 | S. cerevisiae deletion strains, locus YGR052W, strain FMP48, stronger effect = lower value 0.382 | [5] 0.437 | S. cerevisiae deletion strains, locus YGR092W, strain DBF2, stronger effect = lower value 0.226 | [6] 0.0845 and 0.197 | S. cerevisiae deletion strains, locus YHR079C, strain IRE1, stronger effect = lower value 0.313 | S. cerevisiae deletion strains, locus YHR082C, strain KSP1, stronger effect = lower value 0.429 | [7] 0.401 | S. cerevisiae deletion strains, locus YHR205W, strain SCH9, stronger effect = lower value 0.57 | S. cerevisiae deletion strains, locus YJL095W, strain BCK1, stronger effect = lower value 0.269 | S. cerevisiae deletion strains, locus YJL157C, strain FAR1, stronger effect = lower value 0.46 | [8] 0.434 | [9] 0.602 | S. cerevisiae deletion strains, locus YJR066W, strain TOR1 (second series), stronger effect = lower value 0.126 | S. cerevisiae deletion strains, locus YJR066W, strain TOR1, stronger effect = lower value 0.257 | [10] 0.178 | S. cerevisiae deletion strains, locus YKL048C, strain ELM1, stronger effect = lower value 0.534 | S. cerevisiae deletion strains, locus YKL067W, strain YNK1, stronger effect = lower value 0.458 | S. cerevisiae deletion strains, locus YKL101W, strain HSL1, stronger effect = lower value 0.393 | S. cerevisiae deletion strains, locus YKL203C, strain TOR2, stronger effect = lower value 0.489 | [11] 0.285 | [12] 0.651 | [13] 0.163 | S. cerevisiae deletion strains, locus YLR113W, strain HOG1, stronger effect = lower value 0.203 | S. cerevisiae deletion strains, locus YLR133W, strain CKI1, stronger effect = lower value 0.547 | [14] 0.283 | S. cerevisiae deletion strains, locus YLR403W, strain SFP1, stronger effect = lower value 0.497 | S. cerevisiae deletion strains, locus YML070W, strain DAK1, stronger effect = lower value 0.295 | [15] 0.145 | S. cerevisiae deletion strains, locus YMR205C, strain PFK2 (second series), stronger effect = lower value 0.554 | [16] 0.285 | [17] 0.463 | S. cerevisiae deletion strains, locus YNL020C, strain ARK1, stronger effect = lower value 0.528 | [18] 0.171 | S. cerevisiae deletion strains, locus YNL183C, strain NPR1, stronger effect = lower value 0.359 | [19] 0.204 | S. cerevisiae deletion strains, locus YNL307C, strain MCK1 (second series), stronger effect = lower value 0.364 | [20] 0.873 | [21] 0.0808 | [22] 0.0719 | S. cerevisiae deletion strains, locus YOL136C, strain PFK27, stronger effect = lower value 0.374 | S. cerevisiae deletion strains, locus YOR061W, strain CKA2, stronger effect = lower value 0.571 | S. cerevisiae deletion strains, locus YOR119C, strain RIO1, stronger effect = lower value 0.444 | S. cerevisiae deletion strains, locus YOR231W, strain MKK1, stronger effect = lower value 0.289 | S. cerevisiae deletion strains, locus YPL031C, strain PHO85, stronger effect = lower value 0.409 | [23] 0.86 | S. cerevisiae deletion strains, locus YPL153C, strain RAD53, stronger effect = lower value 0.318 | S. cerevisiae deletion strains, locus YPL204W, strain HRR25, stronger effect = lower value 0.431 | [24] 0.0938 | S. cerevisiae deletion strains, locus YPL256C, strain CLN2, stronger effect = lower value 0.266 | [25] 0.233 | [26] 0.0825

CC(=O)N/C(=C/c1ccc2c(c1)OCO2)C(=O)O
inactive: [1] 1.01 | [2] 1 | S. cerevisiae deletion strains, locus YCL061C, strain MRC1, stronger effect = lower value 1.02 | [3] 1 | S. cerevisiae deletion strains, locus YDR150W, strain NUM1, stronger effect = lower value 0.915 | [4] 1.02 | [5] 1 | S. cerevisiae deletion strains, locus YGR229C, strain SMI1, stronger effect = lower value 1.02 | [6] 1.06 | [7] 1 | [8] 1.01 | [9] 1.01 | [10] 1.02 | S. cerevisiae deletion strains, locus YKL190W, strain CNB1, stronger effect = lower value 1.01 | [11] 1.07 | [12] 1.01 | [13] 1.02 | [14] 1.07 | [15] 1.01 | [16] 1 | [17] 1.01 | [18] 1.01 | [19] 1.01 | [20] 1 | [21] 1.01 | [22] 1.04 | [23] 0.87 | [24] 1 | [25] 0.998 | [26] 1.02
